For experiment [1], the system named is Wnt5a (protein binding on small-molecule microarray). The experiment in a line: Wnt5a binders on small-molecule microarray, primary screen, biophysical, 635/667 nm fluorescence (AID 1142).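 Note: fluorescence read at 667 nm with signal to noise per printed feature.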 As to conditions: 635 nm fluorescence, higher = more signal.
A short description of experiment [2]: cell viability in Huh7 cells, primary screen, cytotoxicity control for HCV replication inhibitor project, CellTiter-Glo luminescence, basal, 48 h (AID 1143).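 Note: Huh7 hepatoma cells carrying a hepatitis C replication reporter with no stimulus; test concentration not given here.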 As to conditions: Huh7 HCV replicon, higher = more signal, called active from +8 up or from −8 down. (Cellular ATP, detected with luciferase, serves as a proxy for viable cell number.)
Experiment [3] is described as follows: P. aeruginosa biofilm formation inhibitors, primary screen, PAO1 strain, BacTiter-Glo luminescence, LB-PBS (AID 1144). As to conditions: 12 h, higher = more signal.
The nature of experiment [4]: CREB reporter modulators without forskolin, primary screen, cell-based, PC12, CRE-LacZ reporter, unstimulated (AID 1145). The settings on record: no forskolin, luminescence, 4.5 h, higher = more signal, called active from +8 up or from −8 down.
Experiment [5] in a line: CREB reporter modulators under forskolin, primary screen, cell-based, PC12, CRE-LacZ reporter, forskolin-stimulated (AID 1146).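 Note: PC12 cells with 6xCRE LacZ reporter stimulated by forskolin 10 µM; beta-galactosidase reporter signal reflecting CREB driven transcription.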 The settings on record: luminescence, 4.5 h, higher = more signal, called active from +8 up or from −8 down.
The target in experiment [6] is Streptavidin (Streptomyces avidinii) (UniProt P22629). Put plainly: streptavidin binders on small-molecule microarray, primary screen, artefact control for SMM compound annotation, biophysical, 635/667 nm fluorescence (AID 1147).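 Note: signal reflects streptavidin binding to arrayed compounds as a control protein.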 The settings on record: streptavidin binding, higher = more signal.
Streptavidin (Streptomyces avidinii), sequence (P22629 whole entry, looked up): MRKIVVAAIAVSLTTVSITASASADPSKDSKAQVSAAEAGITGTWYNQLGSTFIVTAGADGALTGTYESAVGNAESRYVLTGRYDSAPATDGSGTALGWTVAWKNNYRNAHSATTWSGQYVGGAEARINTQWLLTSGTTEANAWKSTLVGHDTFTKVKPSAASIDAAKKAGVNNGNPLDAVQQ
Experiment [7] can be described thus: small-molecule binders of probe aInhba, primary screen, biochemical, small-molecule microarray, 635/667 nm fluorescence (AID 1148).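 Note: score merges 667nm spot fluorescence with signal-to-noise for antibody binding to printed compounds.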 As to conditions: higher = more signal.
The target in experiment [8] is Torsin-1A (Homo sapiens) (UniProt O14656). Put plainly: torsin A binders from cell lysate, primary screen, small-molecule microarray, wild-type, 635/667 nm (AID 1149). The settings on record: COS7 hTOR1A-WT lysate, 635 nm fluorescence, higher = more signal.
Torsin-1A (Homo sapiens), sequence (O14656 whole entry, looked up): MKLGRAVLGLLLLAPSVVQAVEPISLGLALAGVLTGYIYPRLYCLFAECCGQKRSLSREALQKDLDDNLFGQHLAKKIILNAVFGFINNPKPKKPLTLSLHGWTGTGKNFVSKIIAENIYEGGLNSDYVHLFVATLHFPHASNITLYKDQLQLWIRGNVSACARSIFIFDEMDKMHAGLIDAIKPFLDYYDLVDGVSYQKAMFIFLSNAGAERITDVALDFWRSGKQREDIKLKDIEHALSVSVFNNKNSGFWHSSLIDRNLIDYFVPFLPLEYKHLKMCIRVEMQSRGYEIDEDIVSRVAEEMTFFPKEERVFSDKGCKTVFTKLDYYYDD
For experiment [9] the target is unchanged. The experiment in a line: small-molecule binders of mutant TOR1A in lysate, primary screen, cell lysate, small-molecule microarray, COS7 lysate, 635/667 nm fluorescence (AID 1150).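 Note: score pools 667 nm emission and signal to noise measuring lysate protein binding.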 As to conditions: COS7 hTOR1A mutant lysate, 635 nm fluorescence, higher = more signal.
For experiment [10], the system named is Sonic hedgehog protein (Shh). Put plainly: small-molecule binders of Shh protein, primary screen, biochemical, small-molecule microarray, 635/667 nm fluorescence (AID 1151).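 Note: Shh protein binding to compounds spotted on small-molecule microarray slides; score combines spot fluorescence intensity with signal-to-noise across triplicate slides.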 As to conditions: small-molecule microarray binding, 635 nm fluorescence; higher = more signal.
The nature of experiment [11]: E. coli DRC41 culture turbidity changes, primary screen, E. coli filamentation inducer project, strain DRC41, OD650, 48 h (AID 1152).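 Note: E. coli MC1000 strain DRC41 lacking acrAB efflux pump and sulA.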 As to conditions: E. coli DRC41 (acrAB sulA), higher = more signal, called active from +8 up or from −8 down.
Experiment [12] in a line: small-molecule binders of probe aLefty1, primary screen, biochemical, small-molecule microarray, 635/667 nm fluorescence (AID 1153).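 Note: score merges spot fluorescence with signal-to-noise ratio from the scanned slide images.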 As to conditions: higher = more signal.
A short description of experiment [13]: PSAC antagonists in infected red cells, primary screen, cell-based, P. falciparum Indochina, OD700, 1 h (AID 1154). As to conditions: P. falciparum Indochina infected RBC osmotic lysis, higher = more signal, called active from +8 up or from −8 down.
Experiment [14] is described as follows: PSAC antagonists in infected red cells, primary screen, cell-based, P. falciparum Indochina, OD700, 2 h (AID 1155).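 Note: lysis reports solute entry through the parasite surface anion channel PSAC; channel blockers reduce lysis of infected cells.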 As to conditions: P. falciparum Indochina infected erythrocytes, osmotic lysis OD700; higher = more signal, called active from +8 up or from −8 down.
The nature of experiment [15]: osmotic lysis modulators in infected erythrocytes, primary screen, PSAC antagonist project, cell-based, P. falciparum Indochina, OD700, 3 h (AID 1156). The settings on record: higher = more signal, called active from +8 up or from −8 down.
The nature of experiment [16]: PSAC antagonists in infected red cells, primary screen, cell-based, P. falciparum Indochina, OD700, 18 h (AID 1157). The settings on record: P. falciparum Indochina infected erythrocytes, osmotic lysis OD700, 18 h; higher = more signal, called active from +8 up or from −8 down.
Experiment [17] is described as follows: modulators of S6 phosphorylation in cells, primary screen, cell-based, A549, cytoblot, luminescence, serum-stimulated (AID 1158).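 Note: serum-stimulated A549 lung adenocarcinoma cells; signal is phosphorylated S6 detected by cytoblot immunostaining with HRP secondary.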 The settings on record: A549 phospho-S6 cytoblot, 5 h, higher = more signal.
The target in experiment [18] is NADPH oxidase 2 (Homo sapiens) (UniProt P04839). The experiment in a line: NOX2-dependent H2O2 signal modulators, primary screen, NOX inhibitor project, cell-based, HEK293-NOX2, PMA-stimulated, Amplex Red fluorescence (AID 1159). Note: test concentration not given here. The settings on record: 45 min, higher = more signal, called active from +8 up or from −8 down.
NADPH oxidase 2 (Homo sapiens), sequence (P04839 whole entry, looked up): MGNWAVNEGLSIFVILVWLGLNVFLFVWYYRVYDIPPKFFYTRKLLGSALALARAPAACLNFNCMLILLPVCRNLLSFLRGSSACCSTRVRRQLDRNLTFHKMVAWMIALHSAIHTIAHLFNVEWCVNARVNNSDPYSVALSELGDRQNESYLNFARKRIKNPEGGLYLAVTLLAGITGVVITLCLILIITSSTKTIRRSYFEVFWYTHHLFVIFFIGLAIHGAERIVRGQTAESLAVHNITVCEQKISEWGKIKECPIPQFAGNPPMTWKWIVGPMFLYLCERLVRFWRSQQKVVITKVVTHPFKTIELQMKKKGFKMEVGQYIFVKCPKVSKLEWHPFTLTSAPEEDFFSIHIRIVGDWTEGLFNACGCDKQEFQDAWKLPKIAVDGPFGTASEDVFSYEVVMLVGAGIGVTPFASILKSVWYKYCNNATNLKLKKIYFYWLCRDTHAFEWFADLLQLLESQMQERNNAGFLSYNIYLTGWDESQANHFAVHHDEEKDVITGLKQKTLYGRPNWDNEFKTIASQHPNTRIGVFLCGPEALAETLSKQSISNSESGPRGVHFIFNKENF
In experiment [19] the target is NADPH oxidase 4 (Homo sapiens) (UniProt Q9NPH5). Put plainly: NOX4-dependent H2O2 signal modulators, primary screen, NOX inhibitor project, cell-based, HEK293-NOX4, tetracycline-induced, Amplex Red fluorescence (AID 1160). As to conditions: 45 min, higher = more signal, called active from +8 up or from −8 down.
NADPH oxidase 4 (Homo sapiens), sequence (Q9NPH5 whole entry, looked up): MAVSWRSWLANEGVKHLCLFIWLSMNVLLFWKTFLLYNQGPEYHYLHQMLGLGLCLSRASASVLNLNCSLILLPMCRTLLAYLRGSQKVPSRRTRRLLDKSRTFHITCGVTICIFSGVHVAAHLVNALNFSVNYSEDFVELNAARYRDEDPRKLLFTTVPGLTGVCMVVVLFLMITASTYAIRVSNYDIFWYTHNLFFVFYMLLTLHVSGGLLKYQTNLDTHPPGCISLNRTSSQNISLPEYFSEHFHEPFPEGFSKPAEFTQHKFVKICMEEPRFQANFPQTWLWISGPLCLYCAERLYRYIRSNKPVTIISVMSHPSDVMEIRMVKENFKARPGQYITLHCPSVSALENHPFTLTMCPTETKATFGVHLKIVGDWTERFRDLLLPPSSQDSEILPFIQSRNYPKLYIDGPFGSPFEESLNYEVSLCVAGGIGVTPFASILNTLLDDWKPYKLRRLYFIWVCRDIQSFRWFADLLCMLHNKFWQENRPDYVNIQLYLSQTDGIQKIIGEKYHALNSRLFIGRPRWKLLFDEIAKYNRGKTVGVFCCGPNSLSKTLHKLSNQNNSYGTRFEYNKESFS
The target in experiment [20] is NADPH oxidase 5 (Homo sapiens) (UniProt Q96PH1). The experiment in a line: NOX5-dependent H2O2 signal modulators, primary screen, NOX inhibitor project, cell-based, HEK293-NOX5, Amplex Red fluorescence (AID 1161). The settings on record: HEK293-NOX5, ionomycin, 45 min, higher = more signal.
NADPH oxidase 5 (Homo sapiens), sequence (Q96PH1 whole entry, looked up): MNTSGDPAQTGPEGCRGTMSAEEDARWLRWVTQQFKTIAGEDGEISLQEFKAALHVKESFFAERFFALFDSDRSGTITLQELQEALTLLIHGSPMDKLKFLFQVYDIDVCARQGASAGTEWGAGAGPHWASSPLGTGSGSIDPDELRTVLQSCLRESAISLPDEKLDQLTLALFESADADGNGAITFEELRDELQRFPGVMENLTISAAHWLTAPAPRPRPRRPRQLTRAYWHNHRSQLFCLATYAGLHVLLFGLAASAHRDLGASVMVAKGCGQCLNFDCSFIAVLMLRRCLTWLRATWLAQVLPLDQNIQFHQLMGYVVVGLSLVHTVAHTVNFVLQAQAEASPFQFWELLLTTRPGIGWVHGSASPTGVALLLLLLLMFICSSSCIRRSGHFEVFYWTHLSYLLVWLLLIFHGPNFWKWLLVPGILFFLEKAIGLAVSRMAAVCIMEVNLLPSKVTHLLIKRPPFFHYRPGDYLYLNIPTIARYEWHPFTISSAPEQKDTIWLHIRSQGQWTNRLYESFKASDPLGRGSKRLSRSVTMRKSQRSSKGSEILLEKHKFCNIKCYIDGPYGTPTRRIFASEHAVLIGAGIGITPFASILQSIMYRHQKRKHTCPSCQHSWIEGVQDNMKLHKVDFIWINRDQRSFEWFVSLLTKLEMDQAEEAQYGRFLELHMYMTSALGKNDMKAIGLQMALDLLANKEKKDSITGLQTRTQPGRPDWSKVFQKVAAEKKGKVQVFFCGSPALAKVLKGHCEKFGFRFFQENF

Calls of active or inactive are those of the source. Unless noted, the rule behind the calls is not given here.

In the case of `C[C@H]1CC[C@H]2C(=O)OC(COc3ccc(C(C)(C)C)cc3)CN2[C@@H]1c1ccc(Br)cc1` (stereo not given in full), the composite z-score was 0.253 in [1]; 0.468 in [6]; -0.176 in experiment [7]; 0.213 with Torsin-1A (Homo sapiens) [8]; 0.179 in the experiment with Torsin-1A (Homo sapiens) [9]; 0.0438 in [10]. Moreover, the composite z-score in experiment [12] was -0.103. In addition, the z-score was -0.259 (inactive) in [2]; -1.12 (inactive) in experiment [3]; 2.36 (inactive) in experiment [4]; -1.04 (inactive) in experiment [5]; 0.786 (inactive) in experiment [11]; 1.39 (inactive) in [13]. The z-score in [14] is 0.0974 (inactive); in experiment [15], -1.24 (inactive); in [16], 0.0011 (inactive); in experiment [17] it was 0.0307; in experiment [18], 0.426 (inactive); in experiment [19] it was 0.317 (inactive). In addition, the z-score in [20] worked out at 0.671.
For the molecule `CCc1cc2c(nc1CC)CCN(CCC(C)=NOCC[C@@H]1C=C[C@H](OC(C)=O)[C@@H](COC(C)=O)O1)C2`, the composite z-score was 0.257 in experiment [1]; 1.78 in experiment [6]; 0.127 in [7]; 2.66 in the experiment with Torsin-1A (Homo sapiens) [8]; 1.66 with Torsin-1A (Homo sapiens) [9]; 1.32 in experiment [10]. In addition, the composite z-score in experiment [12] is 0.245. In addition, the z-score in experiment [2] was 0.0095 (inactive); in [3], -0.0152 (inactive); in [4], 3.88 (inactive); in experiment [5], 0.329 (inactive); in experiment [11] it was -0.842 (inactive); in experiment [13], 1.86 (inactive). The z-score is 0.724 (inactive) in [14]; 0.77 (inactive) in experiment [15]; 0.269 (inactive) in experiment [16]; -1.04 in experiment [17]; -0.572 (inactive) in [18]; 0.615 (inactive) in experiment [19]. For the same molecule, in [20], the z-score stood at 1.65.
In the case of `CON=C(C)CCN1CCCCc2nc(C)c(C)cc21`, the composite z-score in experiment [1] is 0.0272; in experiment [6], -0.0284; in experiment [7], -0.0131; in the experiment with Torsin-1A (Homo sapiens) [8], 1.5; in the experiment with Torsin-1A (Homo sapiens) [9] it was 0.816; in experiment [10], 0.936. This molecule came in with a composite z-score in [12] of 0.168. The z-score is 0.559 (inactive) in experiment [2]; -0.0896 (inactive) in [3]; 0.397 (inactive) in [4]; 1.13 (inactive) in [5]; -1.23 (inactive) in experiment [11]; -0.149 (inactive) in experiment [13]. For the same molecule, the z-score in experiment [14] is -0.117 (inactive); in experiment [15], -0.374 (inactive); in experiment [16], 0.269 (inactive); in experiment [17], -0.834; in experiment [18], -0.0289 (inactive); in experiment [19], -0.0593 (inactive). Also, the z-score in experiment [20] is -0.836.
In the case of `O=C1C2=CC[C@H]3C(=O)N(Cc4ccccc4)C(=O)[C@H]3[C@H]2[C@H](O)[C@@H]2O[C@H]12`, the composite z-score in experiment [1] was -0.134; in [6], -0.0955; in experiment [7] it was -0.128; with Torsin-1A (Homo sapiens) [8], 0.367; with Torsin-1A (Homo sapiens) [9] it was 0.216; in experiment [10], -0.575. This molecule showed a composite z-score in experiment [12] of -0.379. Besides, the z-score in [2] is -6.84 (inactive); in experiment [3], 0.252 (inactive); in experiment [4], 0.518 (inactive); in experiment [5], 25 (active); in experiment [11], -0.536 (inactive); in [13] it was 0.472 (inactive). The z-score in [14] was 0.147 (inactive); in experiment [15] it was -0.178 (inactive); in [16], 0.157 (inactive); in [17], -0.451; in experiment [18], -1.41 (inactive); in experiment [19], 0.16 (inactive). In addition, the z-score in experiment [20] is 0.44.
Turning to `COC(=O)[C@@H]1CC[C@H](C)[C@@H](c2ccc(C)cc2)N1C(=O)c1ccc(C=NOC[C@@H](O)[C@H]2O[C@@H]3OC(C)(C)O[C@@H]3[C@H]2O)cc1`, the composite z-score in [1] was 0.0258; in experiment [6], 0.54; in experiment [7] it was 0.31; in the experiment with Torsin-1A (Homo sapiens) [8], 0.215; with Torsin-1A (Homo sapiens) [9], 0.277; in experiment [10], 0.241. In experiment [12], this molecule yielded a composite z-score of 0.0313. The z-score was 0.48 (inactive) in experiment [2]; -0.0399 (inactive) in [3]; 9.08 (active) in experiment [4]; 0.413 (inactive) in [5]; 1.44 (inactive) in experiment [11]; 0.465 (inactive) in experiment [13]. Also, the z-score in experiment [14] was 0.364 (inactive); in [15], 0.107 (inactive); in experiment [16], 0.342 (inactive); in [17] it was -0.924; in experiment [18], 0.659 (inactive); in experiment [19], 0.589 (inactive). Also, in experiment [20], the z-score came to 0.417.
As for `O=C1C2=CC[C@H]3C(=O)N(C4CCCCC4)C(=O)[C@H]3[C@H]2[C@H](O)[C@@H]2O[C@H]12`, the composite z-score was -0.272 in experiment [1]; -0.408 in experiment [6]; -0.183 in experiment [7]; -0.695 with Torsin-1A (Homo sapiens) [8]; -0.53 in the experiment with Torsin-1A (Homo sapiens) [9]; -0.689 in experiment [10]. The molecule further registered a composite z-score in [12] of -0.245. For the same molecule, the z-score in [2] was -8.35 (active); in experiment [3], -0.366 (inactive); in experiment [4] it was 17.1 (active); in experiment [5] it was 30.1 (active); in experiment [11] it was -1.95 (inactive); in [13], -0.0599 (inactive). For the same molecule, the z-score is -0.153 (inactive) in experiment [14]; 0.215 (inactive) in [15]; -1.56 (inactive) in experiment [16]; -1.01 in experiment [17]; 0.951 (inactive) in [18]; 0.3 (inactive) in [19]. In experiment [20], the z-score was determined as 0.952.

For the origin of these results see PubChem BioAssay.
